Reference: PubChem BioAssay (NCI)
About 79,000 compounds went through this panel and 15% of them were active in at least one assay; those are over-represented in the sample as a whole. Unmarked numbers belong to inactive results. The source made the active and inactive calls. Rule as the data show it: active = growth inhibition above about 70%; inactive = the rest.

How the values were obtained:
[1] = NCI Yeast Anticancer Drug Screen. Data for the rad50 strain (AID 155);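 also: 0% = growth of vehicle-only cultures of the same strain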; conditions: S. cerevisiae rad50 strain growth inhibition, hits give high values
In short: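 Compounds were tested on a yeast strain with an engineered DNA damage repair alteration; the reported value is growth inhibition normalised to vehicle treatment.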

[2] = NCI Yeast Anticancer Drug Screen. Data for the mec2-1 strain (AID 157); conditions: S. cerevisiae mec2-1 strain, hits give high values
In short: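 Compounds were applied to mec2-1 yeast cells. Their growth was then compared with that of vehicle-treated cultures to give growth inhibition.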

[3] = NCI Yeast Anticancer Drug Screen. Data for the sgs1 mgt1 strain (AID 161);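 also: 0% = growth of cultures given vehicle only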; conditions: S. cerevisiae sgs1 mgt1 strain, hits give high values
In short: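 Growth of a repair-deficient yeast mutant was monitored after compound treatment and expressed as inhibition relative to vehicle-treated cultures.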

[4] = NCI Yeast Anticancer Drug Screen. Data for the cln2 rad14 strain (AID 165);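 also: 0% = growth equal to vehicle treated cultures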; conditions: S. cerevisiae cln2 rad14 strain, hits give high values
In short: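 Strain: cln2 rad14 yeast, altered in cell cycle control and DNA damage repair. Read-out: growth inhibition vs vehicle.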

[5] = NCI Yeast Anticancer Drug Screen. Data for the bub3 strain (AID 167); conditions: S. cerevisiae bub3 mutant strain, hits give high values
In short: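 Growth of a checkpoint-deficient yeast mutant is measured after compound exposure. Values represent inhibition relative to vehicle.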

[6] = NCI Yeast Anticancer Drug Screen. Data for the mlh1 rad18 strain (AID 175); conditions: S. cerevisiae mlh1 rad18 strain growth inhibition, hits give high values
In short: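 A repair-deficient yeast strain is exposed to test compound, and growth is scored relative to vehicle-treated controls.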

[7] = at 5.0 µM (retest, dose inferred, filed as 0.5)
[8] = at 50.0 µM (retest, dose inferred, filed as 5.0)

Compound | growth inhibition [1, 7] | growth inhibition [1, 8] | growth inhibition ([1]; at 50.0 µM) | growth inhibition [2, 7] | growth inhibition [2, 8] | growth inhibition ([2]; at 50.0 µM) | growth inhibition [3, 7] | growth inhibition [3, 8] | growth inhibition ([3]; at 50.0 µM) | growth inhibition [4, 7] | growth inhibition [4, 8] | growth inhibition ([4]; at 50.0 µM) | growth inhibition [5, 7] | growth inhibition [5, 8] | growth inhibition ([5]; at 50.0 µM) | growth inhibition [6, 7] | growth inhibition [6, 8] | growth inhibition ([6]; at 50.0 µM)
COC(=O)c1ccc(Cl)c(Cl)c1 | 1% | 20% | 8.2% | -2% | 2% | 6.75% | 2% | 11% | 11.8% | 1% | 0% | 75.3% (active) | 12% | 13% | 22% | 1% | 17% | -0.65%
Cn1c(=S)sc2nc3ccccc3n2c1=S | 49% | 96% (active) | 82.3% (active) | 12% | 97% (active) | 97% (active) | 37% | 98% (active) | 92.2% (active) | 18% | 98% (active) | 90% (active) | 14% | 98% (active) | 87.4% (active) | 54% | 97% (active) | 97.9% (active)
O=C(NC1CCN(Cc2ccccc2)CC1)c1ccc(I)cc1 | 40% | 59% | 68% | 46% | 62% | 49.7% | 52% | 87% (active) | 74.6% (active) | 81% (active) | 88% (active) | 77.2% (active) | 60% | 49% | 74.3% (active) | 53% | 78% (active) | 76.8% (active)
C=CCOCCC(=O)OCC=C | 0% | -2% | 7% | 1% | 0% | 40.4% | 1% | -1% | 15.9% | -1% | 0% | 72.2% (active) | -2% | -1% | 67.4% | -1% | -1% | 70.8% (active)
CC1=C(C)C(=O)C(C(C)(C)CC(=O)n2cc(F)c(=O)[nH]c2=O)=C(C)C1=O | 24% | 87% (active) | 93.5% (active) | 22% | 98% (active) | 97.5% (active) | 56% | 95% (active) | 97.2% (active) | 11% | 46% | 41.6% | 0% | 63% | 1.05% | 18% | 85% (active) | 86.8% (active)
c1ccc(SSc2ccccc2)cc1 | -6% | 64% | 47.3% | -38% | 18% | 20.7% | 0% | 25% | 77% (active) | 1% | 3% | 18.9% | 38% | 20% | 26.7% | -2% | 50% | 87.7% (active)
O=C1c2ccccc2C(=O)c2sc(Nc3ccc([N+](=O)[O-])cc3)nc21 | 89% (active) | 98% (active) | 60.3% | 91% (active) | 99% (active) | 77.4% (active) | 99% (active) | 99% (active) | 58.1% | 62% | 99% (active) | 29% | 100% (active) | 99% (active) | 80.7% (active) | 90% (active) | 99% (active) | 84.5% (active)
O=C1c2ccccc2-c2cc3ccccc3nc21 | 28% | 89% (active) | 72.7% (active) | 21% | 70% (active) | 60.8% | 15% | 67% | 48.2% | 23% | 73% (active) | 62.4% | 15% | 73% (active) | 61.3% | 16% | 82% (active) | 84.5% (active)
CC(C)N(C(=O)C12C3C4C1C1C2C3C41I)C(C)C (configuration not stated) | 16% | -6% | 57.5% | -28% | 19% | 67.4% | 44% | 27% | 68.5% | 3% | 28% | 42.7% | -38% | -11% | 61% | -34% | 20% | 73.5% (active)
